# Measurements published in ChEMBL document CHEMBL4513216, “Probing the Open Global Health Chemical Diversity Library for Multistage-Active Starting Points for Next-Generation Antimalarials” (ACS Infect Dis, 2020).
# Among all 69,000 compounds or so, about 8,600 (12%) showed an effect of 50% or more. Shown is part of a subset that was picked to be rich in strong results.
# Test system: Plasmodium berghei
# Test: Screen against P. berghei liver stage (PbLuc), transformed with Luciferase, at 10uM
# Format: functional, HepG2
# Details: tested at 10 uM
row,Structure (SMILES),INHIBITION [%]
1,c1cncc(OCc2noc3c2CN(Cc2cccs2)CC3)c1,-26.5
2,Cc1cc(NCc2noc(C(C)C)n2)nc(-c2ccccc2)n1,14.4
3,O=C(Nc1ccccc1)c1cc2n(n1)CCCN(C(=O)c1ccc[nH]1)C2,28.5
4,CC(C)CNC(=O)c1[nH]nc(C2CC2)c1Br,-7.46
5,N#Cc1cccc(N2CCC3(CC2)Nc2ccccc2NC3=O)n1,14.3
6,COCCN1CCC(NC(=O)Cn2cc(C)c3ccccc32)CC1,17.4
7,Cn1ccc(C(=O)N2C[C@@H]3CCN(c4cnccn4)C[C@@H]3C2)n1,24
8,c1ccc2sc(NCC3(N4CCOCC4)CCSC3)nc2c1 (centres undefined),18.3
9,CN(C)S(=O)(=O)N(Cc1cscn1)c1ccccc1,62.4
10,Cc1cn2c(n1)CCC(NS(=O)(=O)c1ccc(C)s1)C2 (centres undefined),34.4
11,O=C(c1ccncc1)N1CCCn2nnc(Cn3cccn3)c2C1,33
12,Cc1cnc(N2C[C@@H]3CN(Cc4ccco4)CCC[C@]3(C(=O)O)C2)nc1,15.3
13,CCS(=O)(=O)CCSc1cccc(C#N)c1,7.43
14,O=C(C1CC1)N1CC[C@H]2[C@@H]1CCC(=O)N2c1ccccc1,12.1
15,CCc1c(C(=O)N2CCCC(N(C)C)C2)cnn1C(C)(C)C (centres undefined),5.7
16,Cc1cc(-c2cnn(CCNC(=O)c3cccnc3)c2C2CC2)on1,38.7
17,O=C(c1cccn1Cc1cccs1)N1CCSCC1,9.64
18,O=C(CN(Cc1ccccc1)CC1CCOCC1)NC(=O)NC1CC1,55.1
19,COCC1c2nnn(CC3CC3)c2CCN1Cc1ccncc1 (centres undefined),4.68
20,Cn1ccnc1CN1C(=O)CO[C@H]2CN(CCCc3ccccc3)C[C@H]21,27.5
21,Cc1ccc(N2CCO[C@H]3CN(Cc4cccs4)C[C@H]32)nn1,88.2
22,O=C(NCCc1ccccc1)NCCN1CCC(c2cccs2)CC1,38
23,CC(C)N(C)Cc1cc(=O)n2c(n1)CN(C(=O)c1cnccn1)CCC2,33.5
24,c1ccc(-c2nc(CCNCc3ccccn3)co2)cc1,34.4
25,CCS(=O)(=O)N1CCC(C(=O)NC(Cc2ccsc2)c2nccs2)CC1 (centres undefined),59
26,COCCNc1ccc(CC2CCCN(C3CCOCC3)C2)nn1 (centres undefined),7.71
27,CNC(=O)NC(=O)CCSCc1cc(F)cc2cccnc12,11.5

row,Structure (SMILES),INHIBITION [%]
1,O=C(Cc1ccccc1F)N1CCN(Cc2noc(C3CC3)n2)CC1,52.3
2,CCNC(=O)c1ccc2c(c1)nc1n2CCN(Cc2ccco2)C1,-9.48
3,Cc1cc(CN(C)Cc2ncc(-c3ccccc3)o2)no1,50.7
4,CCc1nc(C(=O)N2CC(C(C)C)Nc3ccccc32)c[nH]1 (centres undefined),3.13
5,Cn1cc(C(=O)NC[C@@H]2OC[C@H]3CN(Cc4ccco4)CC[C@H]32)cn1,-1.53
6,O=C(N1CCCC1)N1CCN(CC2CC2)c2ncccc2C1,20.5
7,O=c1c(NCCNCCO)c(N2CCN(c3ccc(F)cc3)CC2)c1=O,23
8,Cc1nc(CN2CCO[C@@H]3CN(Cc4ccsc4)C[C@@H]3C2)cs1,22.5
9,CC(C)[C@@H]1CN(c2ccc(F)cn2)C[C@H]1NS(C)(=O)=O,30.9
10,CC(C)=CCN1C[C@@H]2CC[C@H]1CN(C(=O)c1ccc3c(c1)OCO3)C2,33
11,O=C(c1ccno1)N1CCC2(CC1)C(=O)N(CC1CC1)c1ccccc12,25.7
12,NC(=O)C1(CCCc2ccccn2)CCCN(CCO)C1 (centres undefined),30.8
13,COc1ccc2c(c1)NC(C1CCNCC1)NS2(=O)=O (centres undefined),19.3
14,Cc1cnn(CC2CCCN2C(=O)c2cc(O)nc3ccccc23)c1 (centres undefined),-29.8
15,CC(C)c1nnc2n1CCN(CCS(=O)(=O)c1ccccc1)C2,4.71
16,N#Cc1cnn(-c2ccc(C(=O)Nc3ccccn3)cc2)c1N,28.7
17,Cc1cc(N(C)C)nc(C2(C)CCNCC2)n1,-5.8
18,CCc1ncc2c(n1)CN(CC(=O)Nc1cc(C)no1)CC2,-25.8
19,COC(=O)C(C)(C)NC(=O)C1CC(=O)N(CC(C)C)C1 (centres undefined),-22.1
20,C[C@H]1C[C@H]2CN(Cc3ccccn3)CC[C@@H]2O1,46.2
21,Cc1nc2c(c(C)c1CC(=O)Nc1ccccc1F)c(=O)[nH]n2C,60.9
22,c1csc(CN2CCCN(c3ccc(Cn4ccnc4)cn3)CC2)c1,52.6
23,COCCCN1CCN(CC2CCCO2)CC1 (centres undefined),17.5
24,CC(=O)NCCC1CCCCN1S(=O)(=O)c1cccc(F)c1 (centres undefined),-40.5
25,CCCn1cc(S(=O)(=O)N(C)Cc2nonc2C)c(C)n1,3.48
26,CCn1c(C2CCNCC2)nn(CCn2cncn2)c1=O,32
27,CN(Cc1ccccc1)CC(C)(C)NC(=O)c1ccc(C(N)=O)cn1,52.2
